AmpC inh det = Promiscuous and Specific Inhibitors of AmpC Beta-Lactamase (assay with detergent) | purified AmpC, nitrocefin hydrolysis with detergent | Potency, µM (series often up to 28.7 µM), for inactives: at the highest dose activity change, negative = inhibition | 71,000 tested, 0.09% active | AID 584, 2007; active means well fitted curve in the direction sought with a large enough effect; inconclusive means small, poorly fitted or top-dose-only effect; further: on the % scale 0 is the no-effect control and ±100 the full control effect
Target sequence (P00811 whole entry, looked up): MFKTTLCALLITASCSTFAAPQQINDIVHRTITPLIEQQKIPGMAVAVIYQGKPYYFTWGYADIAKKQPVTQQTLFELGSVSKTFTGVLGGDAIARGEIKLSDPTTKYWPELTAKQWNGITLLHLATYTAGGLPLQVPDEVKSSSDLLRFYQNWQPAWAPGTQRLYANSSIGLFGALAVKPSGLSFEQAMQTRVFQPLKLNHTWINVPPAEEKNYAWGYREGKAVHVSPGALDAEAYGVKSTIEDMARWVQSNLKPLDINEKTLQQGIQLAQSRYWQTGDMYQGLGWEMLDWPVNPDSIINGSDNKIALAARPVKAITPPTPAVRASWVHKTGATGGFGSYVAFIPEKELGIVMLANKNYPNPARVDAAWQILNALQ
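E. coli AmpC (5.3 nM) in 20 mM phosphate pH 7.0 with 0.01% Triton X-100, preincubated 15 min RT with compound; nitrocefin (2 uL of 800 uM stock) hydrolysis followed by 480 nm absorbance every 20 s over 4 min.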
LT uptake inh = qHTS Assay for Anthrax Lethal Toxin Internalization | 70,000 tested, 0.67% active | Cells, anthrax lethal toxin internalization, FRET ratio (460/530) | AID 912, 2007 | Potency, µM (doses to about 40 µM), for inactives: top-dose activity change, negative = inhibition, hits mostly inhibitors; further: on the % scale 0 is the no-effect control and ±100 the full control effect; nearly all actives have a fitted effect of over 50% in size
Prx2 Sm inh = Schistosoma Mansoni Peroxiredoxins (Prx2) | Potency, µM | S. mansoni Prx2 activity coupled to TGR/GSH (TGR is thioredoxin glutathione reductase), NADPH fluorescence loss, qHTS | Schistosoma mansoni peroxiredoxin 2 (Prx2) | 65,000 tested, 0.07% active
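qHTS, coupled TGR/Prx2 format; 15 min compound preincubation at RT; reaction started with H2O2 (2.5 mM aliquot); kinetic NADPH fluorescence decrease, ex 365/em 450 nm.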
AmpC inh no det = Promiscuous and Specific Inhibitors of AmpC Beta-Lactamase (assay without detergent); AmpC nitrocefin hydrolysis, absorbance 480 nm, no detergent; P00811; 71,000 tested, 1.8% active; Potency, µM (top dose mostly 28.7 µM), for inactives: at the top dose activity change, negative = inhibition; further: % of control where 0% means no effect
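AmpC, 20 mM phosphate pH 7.0; 15 min cpd preinc, RT; start with nitrocefin (800 uM stock); A480 kinetic read, 20 s intervals, 4 min. No-enzyme wells = negative control.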
* hit, by the source's call; [ ] = remark or other dose. Hits are enriched below; roughly 2.4% of the tested compounds scored in any of these assays. Unless noted, the call rests on the fitted dose curve. Potency means the concentration at half of the fitted maximal effect.

Screening COc1ccc(C)cc1NC(=O)c1nnn(Cc2cc(C)ccc2C)c1N returned AmpC inh det 10.9%, LT uptake inh -7.9% and AmpC inh no det 3.98µM*[single pt active].
Cc1nc2ccccc2c2oc(C(=O)NCC3COc4ccccc4O3)cc12 (stereo not given) was read as AmpC inh det 8.0%, LT uptake inh 5.01µM*, Prx2 Sm inh >57 and AmpC inh no det 116.8%.
`COc1ccc(O)c(-c2cc(-c3cccc(Br)c3)n[nH]2)c1` gave AmpC inh det 16.8%, LT uptake inh inconclusive and AmpC inh no det -20.4%.
`O=C(O)Cn1c(=O)oc2cc(S(=O)(=O)NC3CCCCC3)ccc21` gave AmpC inh det 11.1%, LT uptake inh -3.0%, Prx2 Sm inh >57 and AmpC inh no det 2.51µM*[single pt active].
COc1ccc(S(=O)(=O)Cc2ccc(C(=O)N3CCOCC3)o2)cc1 was read as AmpC inh det 12.8%, LT uptake inh 2.4%, Prx2 Sm inh >57 and AmpC inh no det 3.98µM*[single pt active].
Screening CN(C)c1ncc2nc(-c3ccc(F)cc3)c(=O)n(-c3ccccc3)c2n1 returned AmpC inh det -1.9%, LT uptake inh inconclusive, Prx2 Sm inh >57 and AmpC inh no det -0.5%.
`CCCCNC(=O)CS(=O)Cc1nc(-c2cccc(C)c2)oc1C` (stereo not given) gave AmpC inh det 9.9%, LT uptake inh -7.9%, Prx2 Sm inh >57 and AmpC inh no det 3.98µM*[single pt active].
For O=C(O)c1cccc([As]=[As]c2cccc(C(=O)O)c2)c1 (stereo not given) the results were AmpC inh det 0.0%[5.75 µM], LT uptake inh inconclusive, Prx2 Sm inh 0.253* and AmpC inh no det 4.5%[5.75 µM].
Screening O=C(c1ccco1)N1CCC2(CC1)CN(c1cccc(-c3ccccc3)c1)C2 returned AmpC inh det 6.6%, LT uptake inh -20.9%, Prx2 Sm inh >57 and AmpC inh no det 101.5%.
Screening CC(C)CCn1c(SCC#N)nc2c(sc3ccccc32)c1=O returned AmpC inh det 4.0%, LT uptake inh 8.6%, Prx2 Sm inh >57 and AmpC inh no det -3.2%.
Screening CCOc1ccc(C2CC(c3ccccc3C)n3nc(N)nc3N2)cc1 (stereo not given) returned AmpC inh det 11.2%, LT uptake inh 4.6%, Prx2 Sm inh >57 and AmpC inh no det 67.1%.
For COc1cccc(-c2ccc3ncnc(N4CCNCC4)c3c2)c1 the results were AmpC inh det 9.3%, LT uptake inh inconclusive, Prx2 Sm inh >57 and AmpC inh no det 17.8%.
For CCCc1cc(C(=O)Nc2cc(Br)ccc2O)no1 the results were AmpC inh det 6.4%, LT uptake inh inconclusive, Prx2 Sm inh >57 and AmpC inh no det 15.8µM*[single pt active].
`COC(=O)c1ccc(C)c(NC(=O)C2COc3ccccc3O2)c1` (stereo not given) gave AmpC inh det -2.1%, Prx2 Sm inh >57 and AmpC inh no det 9.8%.
Screening CCOC(=O)c1c(NC(=O)Cc2cccs2)sc2c1CCCC2 returned AmpC inh det -6.3%, LT uptake inh 12.6µM*, Prx2 Sm inh >57 and AmpC inh no det inconclusive.
`CCOC(=O)CNC(=O)C(Cc1ccccc1)NS(=O)(=O)c1ccc2c(c1)CCC(=O)N2` (stereo not given) gave AmpC inh det 12.8%, LT uptake inh 11.7%, Prx2 Sm inh >57 and AmpC inh no det 9.7%.
CN(C)C(=O)c1ccc(-c2cncnc2N2CCNCC2)cc1 was read as AmpC inh det 9.4%, LT uptake inh -6.7%, Prx2 Sm inh >57 and AmpC inh no det -6.0%.
`CCOC(=O)N1CCN(c2c(NC3CCN(Cc4ccccc4)CC3)c(=O)c2=O)CC1` gave AmpC inh det 9.7%, LT uptake inh -9.2%, Prx2 Sm inh >57 and AmpC inh no det 3.98µM*[single pt active].
Screening O=C(Nc1nnc(COc2ccccc2)s1)c1ccco1 returned AmpC inh det -1.8%, LT uptake inh -1.1%, Prx2 Sm inh >57 and AmpC inh no det -0.4%.
`COc1ccc(N2CCN(CCCNC(=O)C3CCCN(S(=O)(=O)c4cnc[nH]4)C3)CC2)cc1` (stereo not given) gave AmpC inh det 12.0%, LT uptake inh inconclusive, Prx2 Sm inh >57 and AmpC inh no det 3.98µM*[single pt active].
`COc1ccc2nc(NC(=O)C3CCCN(S(=O)(=O)c4c(C)noc4C)C3)sc2c1` (stereo not given) gave AmpC inh det 15.6%, LT uptake inh inconclusive, Prx2 Sm inh >57 and AmpC inh no det 3.98µM*[single pt active].
CCCn1c(-c2ccc(F)cc2)nc2c(NCC3CCN(C)CC3)nc(C)nc21 was read as AmpC inh det 15.7%, LT uptake inh -10.1% and AmpC inh no det 43.2%.
`COc1ccc(CNc2cc(-c3ccccc3Cl)ncn2)c(OC)c1` gave AmpC inh det 12.3%, LT uptake inh -15.9%, Prx2 Sm inh >57 and AmpC inh no det 57.9%.
Cc1ccc(S(=O)(=O)C2(C(=O)Nc3nccs3)CC2)cc1 was read as AmpC inh det 12.0%, LT uptake inh -5.0%, Prx2 Sm inh >57 and AmpC inh no det 3.98µM*[single pt active].
For COc1ccc(NC(=O)c2nnn(Cc3cccc(F)c3)c2N)c(OC)c1 the results were AmpC inh det 11.0%, LT uptake inh -3.8%, Prx2 Sm inh >57 and AmpC inh no det 2.51µM*[single pt active].

Bioassay records (PubChem)
